Results on 23 compounds are retold here after PMC4336329 (PLoS ONE, 2015).

Among all 310,000 compounds or so, about 14,000 (4.5%) showed an effect of 50% or more. The effect is printed as a negative number. The full list was thinned out, with strong results kept by preference.
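Note: peak tail current of the secondary pulse compared with the same well before compound.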

Sequence of human ether-à-go-go-related gene (hERG) potassium channel (Q12809 whole entry, looked up): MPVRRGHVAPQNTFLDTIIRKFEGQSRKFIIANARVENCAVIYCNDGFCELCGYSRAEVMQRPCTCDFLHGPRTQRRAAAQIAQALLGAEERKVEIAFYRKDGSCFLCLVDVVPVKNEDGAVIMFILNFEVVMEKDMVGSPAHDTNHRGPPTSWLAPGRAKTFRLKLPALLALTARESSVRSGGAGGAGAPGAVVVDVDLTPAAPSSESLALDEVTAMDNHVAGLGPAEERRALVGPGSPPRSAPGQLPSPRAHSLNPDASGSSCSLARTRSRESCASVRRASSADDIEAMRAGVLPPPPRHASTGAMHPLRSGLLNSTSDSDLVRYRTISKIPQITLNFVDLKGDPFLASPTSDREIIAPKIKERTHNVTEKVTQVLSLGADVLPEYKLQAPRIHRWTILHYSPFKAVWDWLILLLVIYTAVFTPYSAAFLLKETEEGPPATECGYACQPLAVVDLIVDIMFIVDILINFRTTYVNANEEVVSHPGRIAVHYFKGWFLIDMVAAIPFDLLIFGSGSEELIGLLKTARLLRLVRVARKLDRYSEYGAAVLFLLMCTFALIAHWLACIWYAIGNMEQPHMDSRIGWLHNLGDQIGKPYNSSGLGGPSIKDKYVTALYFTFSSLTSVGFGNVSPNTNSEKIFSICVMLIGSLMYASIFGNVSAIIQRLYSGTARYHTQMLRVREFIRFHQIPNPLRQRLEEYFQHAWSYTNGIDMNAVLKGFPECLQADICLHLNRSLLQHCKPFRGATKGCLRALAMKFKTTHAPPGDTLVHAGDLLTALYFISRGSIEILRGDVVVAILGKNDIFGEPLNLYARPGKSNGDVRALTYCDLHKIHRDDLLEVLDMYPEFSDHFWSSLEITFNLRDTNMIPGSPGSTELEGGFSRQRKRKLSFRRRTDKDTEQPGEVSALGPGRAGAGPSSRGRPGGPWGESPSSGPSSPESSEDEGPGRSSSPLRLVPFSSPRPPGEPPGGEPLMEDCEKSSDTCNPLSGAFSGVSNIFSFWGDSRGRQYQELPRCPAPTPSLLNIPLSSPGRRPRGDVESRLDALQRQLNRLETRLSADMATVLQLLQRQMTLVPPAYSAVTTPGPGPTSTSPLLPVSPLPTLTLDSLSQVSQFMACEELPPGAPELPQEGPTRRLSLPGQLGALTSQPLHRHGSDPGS

The experiment has as its target human ether-à-go-go-related gene (hERG) potassium channel (human, UniProt Q12809). Description: primary screen, population patch clamp on CHO cells stably expressing hERG; higher = less effect of the substance.
Consider `COc1cccc(C2c3c(oc4ccc(F)cc4c3=O)C(=O)N2CCN2CCOCC2)c1OC` (centres unmarked), for which the “hERG current change (%, negative = inhibition) at 10uM” value is reported as 4.45%.
Take `CC(CC(=O)N1CCN(S(=O)(=O)c2ccccc2)CC1)n1cncn1` (centres unmarked): the “hERG current change (%, negative = inhibition) at 10uM” value is 20.1%.
For `CCOC(=O)c1sc2nc(CN3CCN(c4cccc(C(F)(F)F)c4)CC3)[nH]c(=O)c2c1C`, the “hERG current change (%, negative = inhibition) at 10uM” value was 8.43%.
For the compound `CC(C)(C)n1cn[nH]c1=S`, the “hERG current change (%, negative = inhibition) at 10uM” value was 22%.
With `O=[N+]([O-])c1ccc(Sc2n[nH]c(-c3ccco3)n2)nc1`, the “hERG current change (%, negative = inhibition) at 10uM” value is on record as -0.59%.
As for `COC(=O)C1=C(c2ccc(F)cc2OCc2ccccc2)C[C@@H]2CC[C@H]1N2C`, the “hERG current change (%, negative = inhibition) at 10uM” value is on record as -52%.
Take `O=C(Nc1ccc(N2CCCC2)c(Cl)c1)c1ccc2c(c1)OCCO2`: the “hERG current change (%, negative = inhibition) at 10uM” value is recorded as 11.8%.
Take `CC#CCN(Cc1ccco1)C(=O)c1ccc(OC2CCN(Cc3ccccn3)CC2)cc1`: the “hERG current change (%, negative = inhibition) at 10uM” value is given as -60.3%.
Turning to `O=C(c1cc[n+]([O-])cc1)N1CCCC(N2CCN(c3cccc(C(F)(F)F)c3)CC2)C1` (centres unmarked), the “hERG current change (%, negative = inhibition) at 10uM” value was -6.27%.
Then `CCCCn1cnc2c(c(-c3ccccc3)c(-c3ccccc3)n2Cc2ccco2)c1=N`, with -75.1%; and `COC(=O)c1c(C(=O)OC)c2n(c1C)CCS2`, with 3.54%; and `COc1cc(-c2ccc(NC(=O)NC3CC3)c(OC)c2)ccc1NC(=O)NC1CC1`, with 27.9%.
With `COc1ccccc1/C=C/CN1CCC(n2nccc2NC(=O)CCc2ccccc2)CC1`, the “hERG current change (%, negative = inhibition) at 10uM” value is -86.1%.
Then `NC(=O)c1ccsc1NC(=O)c1cccs1`, with -13.6%; and `CC1C(=O)NN=C1C(=O)N/N=C/c1cccs1` (centres unmarked), with 17.3%.
To `O=C(CCc1ccc(S(=O)(=O)NCc2ccccc2)cc1)N1CCN(Cc2ccc3c(c2)OCO3)CC1` belongs -41.2%.
For `CC(=O)c1cn(-c2ccc(Cl)cc2)c(=O)n(Cc2ccc(F)cc2)c1=O`, the “hERG current change (%, negative = inhibition) at 10uM” value was 1.04%.
For the compound `CC(=O)N1CCC(=NNc2ccc(S(=O)(=O)N3CCOCC3)cc2[N+](=O)[O-])CC1`, the “hERG current change (%, negative = inhibition) at 10uM” value is given as -18.2%.
Consider `COc1cccc(/C=N/NC(=O)c2cc(-c3cccn3C)n[nH]2)c1`, for which the “hERG current change (%, negative = inhibition) at 10uM” value is given as -61.1%.
Turning to `Cc1ccc(C(=O)N/C(=C/c2ccco2)C(=O)NCCc2c[nH]c3ccccc23)cc1`, the “hERG current change (%, negative = inhibition) at 10uM” value turned out to be -46%.
For the compound `CS(=O)(=O)N1CCC(C(=O)N2CCC(Cc3ccccc3)CC2)CC1`, the “hERG current change (%, negative = inhibition) at 10uM” value is reported as -15.1%.
On to `O=C(Nc1ccc2c(c1)CCC2)C1CCN(c2ncccn2)CC1`, for which the “hERG current change (%, negative = inhibition) at 10uM” value is recorded as 20.6%.
To `Cc1cc(C)cc(-n2c(SCC(=O)NCc3ccc4c(c3)OCO4)nc3ccccc3c2=O)c1` belongs 15.9%.
